Source: PubChem BioAssay (National Center for Advancing Translational Sciences (NCATS))
IL-1B inflam inh – inhibitors of inflammasome signaling (IL-1 beta secretion). THP-1 LPS/ATP IL-1B secretion, AlphaLISA, 16 h; stronger effect = lower value. activity change, % at 57.5 µM. 360,000 tested, 4.7% active; in the data active = activity change below about -50%; inconclusive = mostly about -30% to -49%
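THP-1 cells pretreated 1 hr with compounds (up to 57.5 uM final), then stimulated with LPS (250 ng/mL final) plus ATP (1.25 mM final); secreted IL-1B measured by AlphaLISA after 16 hr, decreased signal indicating inhibition.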
ELG1 DNA repair – ELG1-dependent DNA repair inhibition. AID 504467. 330,000 tested, 2.3% active. HEK293T ELG1-luciferase reporter, luminescence, 16 h; DNA damage induced by 5-fluorouridine. Potency, µM (highest dose often 46.1 µM), without a hit: top-dose activity change, negative = inhibition, most hits filed as inhibitors; note: potency is the fitted concentration of half-maximal effect; nearly all actives have a fitted effect of over 55% in size
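Overnight (16 hr) co-exposure of 2,000 cells/well to 5-fluorouridine and compound at 37 °C preceded detection. Luciferase was quantified via ONE-Glo luminescence; loss of signal denotes inhibition.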
DT40 TDP1 CPT – DT40-hTDP1 cell growth loss with CPT | 420,000 tested, 12% active | AID 686979 | chicken DT40 Tdp1-/-;hTDP1 cells + 20 nM CPT, ATP luminescence, 48 h | Potency, µM (highest dose often 46.2 µM), inactives show top-dose activity change, negative = growth inhibition, hits mostly inhibitors; note: potency is the fitted concentration of half-maximal effect; nearly all actives have a fitted effect of over 55% in size
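Chicken DT40 Tdp1-/- cells stably complemented with human TDP1 were seeded at 400 cells/well in medium containing 20 nM camptothecin, exposed to pin-transferred compounds, and grown at 37 °C for at least 48 hr. Viability was read as ATP luminescence.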
HT1080-NT tox – kills 2HG-producing HT-1080-NT fibrosarcoma cells; Potency, µM (highest dose often 46.1 µM), without a hit: at the highest dose activity, negative = less viability, most hits filed as cytotoxic; 360,000 tested, 1.6% active; HT-1080-NT fibrosarcoma viability, CellTiter-Glo ATP luminescence, 48 h;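 note: NT is the 2HG producing partner of a matched IDH1 knockdown line; potency is the fitted concentration of half-maximal effect; 0% = DMSO-treated cells and -100% = media-only wells without cells; nearly all actives have a fitted effect of over 55% in size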
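A 48-hour cytotoxicity screen used HT-1080-NT cells plated 2 hours before compound delivery. ATP-based CellTiter-Glo luminescence measured viability, normalized to DMSO and no-cell controls.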
DT40 TDP1 no CPT – qHTS for Inhibitors of human tyrosyl-DNA phosphodiesterase 1 (TDP1): qHTS in cells in absence of CPT; DT40 Tdp1-/- hTDP1 cells, no CPT, ATP luminescence, 48 h; Potency, µM (highest dose often 46.2 µM), for inactives: at the top dose activity change, negative = growth inhibition, usual class: inhibitors; 420,000 tested, 15% active; note: potency is the fitted concentration of half-maximal effect; nearly all actives have a fitted effect of over 55% in size
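Camptothecin absent (DMSO only). Human TDP1-complemented DT40 knockout cells, 400 cells/well, 37 °C for minimum 48 hr; ATP measured via CellTiter-Glo, 30 min dark incubation, luminescence.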
HT1080 IDH1KD tx – HT-1080 IDH1 knockdown cell toxicity (counter line). HT-1080 IDH1 knockdown viability, ATP luminescence, 48 h. Potency, µM (series often up to 46.1 µM), without a hit: top-dose activity, negative = toxicity, usual class: cytotoxic. 360,000 tested, 2% active. AID 686971;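 note: potency is the fitted concentration of half-maximal effect; 0% = DMSO wells and -100% = cell-free medium wells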
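HT-1080-IDH1KD cells (IDH1 knocked down), 750/well in RPMI with 5% FBS, treated with compound 48 h at 37 degrees C. Viability by CellTiter-Glo luminescence, normalised to DMSO and no-cell wells; concentration-response curves classed.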
Starred values were filed as active, the others as inactive; i = inactive; ? = inconclusive; . = no result shown; [ ] = remark or other dose. Most compounds without a hit are left out; they make up all but 19% or so of the library. Unless noted, calls come from the whole dose curve; as a rule, active = well fitted curve in the direction sought with a large enough effect; inconclusive = small, poorly fitted or top-dose-only effect, or another doubt; inactive = no such curve, though single readings can be large; an effect the other way counts as inactive or inconclusive. Unless noted, % is set by controls: 0 for no effect and ±100 for the full control effect.

SMILES	IL-1B inflam inh	ELG1 DNA repair	DT40 TDP1 CPT	HT1080-NT tox	DT40 TDP1 no CPT	HT1080 IDH1KD tx
COc1cccc(/C=N\n2c(C)nnc2C)c1OC	-12.5	?	-9.6%	3.5%	-9.3%	4.2%
CC1(C(=O)NCCc2c[nH]c3ccccc23)CCN1Cc1ccccc1OC(F)F (centres undefined)	-20.4	.	18.4µM*	23.1µM*	?	?
CCCCNC(=O)CC1Nc2ccccc2NC1=O (centres undefined)	-2.7	5.3%	6.2%	5.5%	-4.6%	12.6%
CC(C)(C)[C@H]1COC(=O)[C@H](NC(=O)OCC2c3ccccc3-c3ccccc32)C/C=C\C[C@@H](CC(=O)N[C@H](CO)Cc2ccccc2)C(=O)N1	7.8	12.1%	7.31µM*	-20.6%	8.2µM*	0.9%
Cc1ccccc1C(=O)N1CCC(C(=O)Nc2ccc(F)cc2)CC1	-14.9	-0.7%	-8.0%	4.4%	-4.9%	8.3%
CCOC(=O)c1ccc(N2CCCCC2)c(NS(=O)(=O)c2ccc(C)cc2)c1	59.7	?	?	?	20.6µM*	?
Cc1cc(=O)[nH]c(SCC(=O)Nc2ccc(Br)cc2)c1C#N	36.5	-5.9%	-26.3%	?	?	?
COc1ccccc1Cc1c(-c2ccc(C)cc2)nc2c(C)cc(Br)cn12	41.6	.	20.6µM*	?	20.6µM*	?
COC(=O)c1sccc1NC(=O)c1cc(-c2ccc(C)cc2)nc2ccccc12	10.5	-7.8%	?	9.2%	-19.4%	15.5%
C=C[C@](C)(O)CCC1C(=C)CC(O)C2C(C)(C)CCCC12C (some centres undefined)	.	.	?	.	9.2µM*	.
CCCCNC(=O)c1nc(-c2ccncc2)oc1-c1ccccc1	-12.9	.	?	?	?	4.0%
Cc1ccc(-n2ncc(C(=O)NC3CCCCC3)c2C2CCN(C(=O)OC(C)(C)C)CC2)cc1	.	.	?	.	23.1µM*	.
COc1ccc(Cl)cc1C(=O)Nc1ccc2oc(-c3ccc(C(C)(C)C)cc3)nc2c1	.	.	-27.5%	.	?	.
C=CC[C@]12CC=CC(=O)[C@@]1(O)O[C@H](c1ccc(OC)c(OC)c1)[C@H]2C	-114.5*	.	10.3µM*	-2.1%	5.8µM*	-15.6%
Cc1ccc(CN2CCc3c(OCC(=O)Nc4cc(C)ccc4C)cccc3C2=O)cc1	.	23.1µM*	.	.	.	.
CCOc1cc(/C=C2/C(=N)N3C=CSC3=NC2=O)ccc1OCCCOc1ccccc1C	-2.5	?	10.3µM*	?	8.2µM*	?
COc1ccc(-c2nc(S(=O)(=O)c3ccc(C)cc3)c(NCc3ccccc3)o2)cc1	.	.	?	.	16.4µM*	.
O=C(COc1ccccc1C(=O)NCC1CCCO1)Nc1ccc(Cl)cc1Cl (centres undefined)	7.4	0.0%	14.6µM*	4.7%	?	-17.6%
COc1ccc2c(c1)CCc1c(C(=O)Nc3cc(C)n(Cc4ccc(Cl)cc4)n3)noc1-2	44.1	-1.5%	?	17.0%	?	16.1%
COc1ccc(C(=O)/C=C/c2cn(CN3CCN(C)CC3)c3ccccc23)cc1	-68.2*	?	-26.6%	-3.1%[9.24 µM]	?	?
CCOc1ccc(C(=O)Nc2ccc3c(c2)OCCO3)cc1OC	-9.3	?	?	?	-7.9%	?
COC(=O)c1ccc(Cn2nc(-c3cc(C)ccc3C)ccc2=O)cc1	12.4	-15.9%	-27.6%	?	?	-3.1%
Cn1cc(CN(C(=O)Nc2ccccc2)C2CCCCC2)c2ccccc21	.	.	6.51µM*	.	8.2µM*	.
O=C(NC(Cc1c[nH]c2ccccc12)C(=O)Nc1ccc(OC(F)(F)F)cc1)c1cccs1 (centres undefined)	-67.9*	-5.0%	?	?	?	20.6µM*
Cc1cccnc1C(NC(=O)C1CCN(CCCOc2ccccc2)CC1)c1ccc(F)cc1 (centres undefined)	-16.9	.	?	-8.8%	?	-5.0%
SMILES	IL-1B inflam inh	ELG1 DNA repair	DT40 TDP1 CPT	HT1080-NT tox	DT40 TDP1 no CPT	HT1080 IDH1KD tx
Cc1ccc(S(=O)(=O)NC(=O)Nc2cc(C)ccc2F)cc1	-2.0	-0.9%	-0.9%	-1.2%	-5.1%	4.3%
Cc1cc2nc(C(C)(C)C)c(Cc3cccc(Cl)c3)n2c(C)c1Br	53.4	.	-19.6%	-5.0%	-23.9%	-20.5%
CC(C)=CC(O)C/C(C)=C/COc1ccc2ccc(=O)oc2c1 (centres undefined)	?	-10.2%	7.31µM*	23.1µM*	9.2µM*	?
CCOC(=O)c1nc(N)c(C(=O)OCC)[nH]1	2.4	-9.2%	?	22.3%	29.1µM*	15.3%
Cc1ccc(C(=O)CSC2=C(C#N)C(c3ccco3)C3=C(CC(C)(C)CC3=O)N2)cc1 (centres undefined)	-84.8*	?	13µM*	-29.8%	10.3µM*	?
COc1cc(C(=O)COC(=O)c2cnc(C)cn2)ccc1OC(F)F	14.4	3.9%	-30.0%	-4.5%	-11.6%	-9.2%
Cc1cc(C)c(S(=O)(=O)Nc2cnc3ccccc3c2)c(C)c1	-73.3*	?	?	-19.9%	?	-11.8%
OCc1nc2ccccc2n1CCCc1ccccc1	8.5	.	16.4µM*	0.8%	?	5.6%
CCCCCNCC(=O)Nc1cccc(C(=O)Nc2cccc(C(F)(F)F)c2)c1	-100.9*	2.9%	?	20.6µM*	?	16.4µM*
COc1ccc(Nc2nc3ccc(C)cc3nc2-n2nc(C)cc2C)cc1Cl	.	.	1.3%	.	-5.8%	.
O=S(=O)(c1cccc(Br)c1)N1CCN(CCc2ccccc2)CC1	-10.8	?	?	-10.4%	?	-11.1%
COc1cccc(OCc2cc(C(=O)N3CCN(C)C(c4ccccc4)C3)no2)c1 (centres undefined)	19.5	?	25.9µM*	-3.3%	?	-2.3%
COc1ccccc1CN1C(=O)c2cccc3cccc(c23)C1=O	-6.1	2.6%	-19.5%	7.1%	?	5.0%
CC(C)(C)OC(=O)CC1(C#N)c2ccccc2C(Br)=CN1C(=O)c1ccccc1 (centres undefined)	-5.8	-0.9%	?	-23.9%	16.4µM*	?
COc1ccc(COC(=O)C2CCN(S(=O)(=O)c3ccc(OC)c(OC)c3)CC2)cc1	14.5	-4.1%	7.8%	0.0%	4.0%	-10.3%
O=C(N/N=C/c1ccc(O)c(O)c1)NC12CC3CC(CC(C3)C1)C2	-81.7*	-3.6%	11.6µM*	-3.6%	14.6µM*	?
Cc1ccc(-c2nn(-c3ccccc3)c3[nH]c(=O)c(CNCCN(C)C)cc23)cc1	.	3.2%	.	.	.	.
Cc1ccc(C2(C)NC(=O)N(CC(=O)NNC(=O)c3ccccc3F)C2=O)cc1 (centres undefined)	29.3	3.1%	-2.9%	-11.1%	-5.5%	-28.8%
C[C@]12c3[nH]c4cc(-c5ccco5)ccc4c3CCN1C(=O)[C@@H](CC(=O)NCC13CC4CC(CC(C4)C1)C3)C[C@@H]2C(=O)N1CCCCC1	?	0.9%	5.17µM*	-28.3%	6.51µM*	?
